Here are results for 90 compounds from PubChem BioAssay AID690 (Sanford-Burnham Center for Chemical Genomics, 2007).

For orientation: inhibition means the relative decrease from the control value, in per cent.

SMILES strings stand for the structures. The whole screen tested about 96,000 compounds, of which about 80 (0.08%) were called active. How the calls were made is not given here. A selection follows. Entries with a potency or affinity are not part of this list. Residues, ends and D or L forms follow the SMILES beside them.

Chain of Alkaline phosphatase, placental type (Homo sapiens) (P05187 whole entry, looked up): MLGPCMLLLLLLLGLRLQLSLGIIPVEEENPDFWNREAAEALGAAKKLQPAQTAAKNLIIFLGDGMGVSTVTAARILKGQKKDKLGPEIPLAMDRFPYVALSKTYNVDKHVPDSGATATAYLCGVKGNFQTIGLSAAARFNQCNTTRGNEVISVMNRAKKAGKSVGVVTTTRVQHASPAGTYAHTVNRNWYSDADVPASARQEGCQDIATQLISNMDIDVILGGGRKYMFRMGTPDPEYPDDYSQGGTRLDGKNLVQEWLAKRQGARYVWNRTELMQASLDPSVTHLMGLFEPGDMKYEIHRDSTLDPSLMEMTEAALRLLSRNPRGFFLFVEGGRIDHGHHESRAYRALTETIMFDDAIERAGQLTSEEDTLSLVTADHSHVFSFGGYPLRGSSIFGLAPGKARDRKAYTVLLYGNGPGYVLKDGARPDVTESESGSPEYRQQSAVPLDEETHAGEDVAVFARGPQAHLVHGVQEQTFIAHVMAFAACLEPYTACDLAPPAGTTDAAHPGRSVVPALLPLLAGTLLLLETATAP

This experiment addresses Alkaline phosphatase, placental type (Homo sapiens) (UniProt P05187). As to the kind of experiment: inhibition of human placental alkaline phosphatase – biochemical, luminescence, HTS (AID 690). The following applies: purified PLAP, luminescent substrate; at 20 µM; stronger effect = higher value.
As to `CSc1cccc(NC(=O)Nc2ccccc2)c1`, the inhibition is 2.1% (inactive). The same measure for `CSc1cccc(NC(=O)/C=C/c2ccc(Cl)cc2)c1`: 20.8% (inactive); for `CCS(=O)(=O)n1nc(-c2ccc(C)cc2)nc1N`: 13.8% (inactive); for `CCCN1C(=O)/C(=C/C=C2\N(CC)c3ccccc3C2(C)C)SC1=S`: 22.7% (inactive). The same measure for `CCN1C(=O)C(O)(CC(=O)/C=C/C=C/c2ccccc2)c2ccccc21` (stereo not given): -9.7% (inactive); for `Cn1c(=O)oc2cc(S(=O)(=O)N3CCC(C(=O)N4CCc5ccccc5C4)CC3)ccc21`: 12.8% (inactive); for `Cc1ccc(NC(=S)NCCC(c2ccccc2)c2ccccc2)c(C)c1`: -44% (inactive). The same measure for `O=C1CC(SCCc2nc3ccccc3[nH]2)C(=O)N1c1ccc(Cl)cc1` (stereo not given): -15.3% (inactive).

Regarding `COc1ccc(C2=C(C=Nc3c(C)n(C)n(-c4ccccc4)c3=O)C(c3ccccc3C)c3ccccc3O2)cc1OC` (stereo not given), the inhibition is -61% (inactive).

Regarding `Cc1ccc(NC(=O)CCn2cccc2)cc1C`, the inhibition was 5.5% (inactive). As for `O=c1oc2ccccc2n1CSc1nc2ccccc2s1`, the inhibition is 46.4% (inactive).

Take `O=C(CSc1nc2ccccc2s1)N1c2ccccc2Sc2ccc(Cl)cc21`: the inhibition was 9.1% (inactive). Take `CCOc1ccc(C(CCc2ccccc2)NC(=O)c2ccccc2OC)cc1OCC` (stereo not given): the inhibition is -15.5% (inactive). In the case of `CS(=O)(=O)N1CCN(c2nc3ccccc3s2)CC1` it was 2.4% (inactive). In the case of `COc1cc(/C=C(\C#N)C(=O)Nc2ccc(SC(F)F)cc2)cc(OC)c1OC` it was -62% (inactive); in that of `COc1ccc(NC(=O)/C(C#N)=C/c2ccc(Br)o2)cc1`, -0.4% (inactive); in that of `CCc1ccc(/C(C)=N\Nc2ccc([N+](=O)[O-])cc2)cc1`, 26.2% (inactive). The same measure for `C/C(=N\Nc1nc(N)cc(Cl)n1)c1cccc([N+](=O)[O-])c1`: -13.2% (inactive); for `COCCNC(=O)C(c1cccc(OC)c1)N(C(=O)Cn1nnc2ccccc21)c1cccnc1` (stereo not given): -24% (inactive); for `CCOc1ccccc1C(=O)Nc1ccc(S(=O)(=O)N2CCOCC2)cc1`: -60.6% (inactive). In the case of `O/N=C/c1cc(Cl)ccc1OCc1ccccc1Cl`, the inhibition is 0% (inactive). Take `CCOc1ccc(Cl)cc1/C=N/O`: the inhibition was 10.1% (inactive).

Consider `COc1cccc(C(=O)NCCC2=CCCCC2)c1`, for which the inhibition is 8.1% (inactive). The same measure for `COc1cc(/C=N/NC(N)=S)ccc1OCC(=O)Nc1ccc(C)c(C)c1`: 4.4% (inactive); for `CN1c2ccccc2C(C)(C)C12C=Nc1c(ccc3ccccc13)O2` (stereo not given): 0.3% (inactive). Take `CN1c2ccccc2C(C)(C)C12C=Cc1cc(O)ccc1O2` (stereo not given): the inhibition is 27.8% (inactive).

`CC1=NN(C(=O)Cc2ccc([N+](=O)[O-])cc2)C(O)(c2ccccc2)C1` (stereo not given): the inhibition is -32.3% (inactive). In the case of `CCOc1ccc(-c2nnc3sc(COc4ccc(C)cc4)nn23)cc1` it was -25.7% (inactive). In the case of `CCOc1ccc(-c2nnc3sc(COc4ccccc4)nn23)cc1` it was 8.3% (inactive). In the case of `CCN(CC)S(=O)(=O)c1cc([N+](=O)[O-])ccc1NNC(=O)Nc1ccc(Cl)c(Cl)c1` it was -23.2% (inactive). For `Cc1cc(-c2nnc(SCC(=O)N3C(C)CCCC3C)o2)no1` (stereo not given), the inhibition is 0.5% (inactive). In the case of `CCOC(=O)C1=C(O)/C(=C/c2cc(OC)c(OC)c(OC)c2)N=C1C` it was -30.7% (inactive); in that of `CCOC(=O)C1=C(O)/C(=C\c2ccc(OC)c(OC)c2)N=C1C`, -24.6% (inactive). Regarding `Cc1nn(-c2ccccc2)c(C)c1CCC(=O)O`, the inhibition is -21.2% (inactive). In the case of `Cc1cc2cc(CN(CCCO)S(=O)(=O)c3cccc4nsnc34)c(=O)[nH]c2cc1C` it was -57.9% (inactive).

As for `O=C(CCCn1c(SCC(=O)NCC2CCCO2)nc2ccccc2c1=O)NCc1ccccc1` (stereo not given), the inhibition is -31.1% (inactive). In the case of `O=C(CCCn1c(SCC(=O)NCC2CCCO2)nc2ccccc2c1=O)NCC1CCCO1` (stereo not given), the inhibition is -4.3% (inactive). In the case of `CC(C)(C)c1nn(-c2ccccc2)c2[nH]c(=O)c(CNc3ccc4c(c3)OCCO4)cc12` it was -71.4% (inactive); in that of `Cc1ccc(C(=O)CN(C(=O)c2ccc(Cl)c(Cl)c2)N2C(=O)C3CCCCC3C2=O)cc1` (stereo not given), -10.4% (inactive). The same measure for `O=C(/C=C/NNC(=O)c1cccc(Br)c1)c1cccc(Br)c1`: -55.3% (inactive); for `CCC(=O)Nc1cccc(C(=O)/C=C/c2ccccc2)c1`: -3.5% (inactive); for `O=C(CCN1C(=O)c2ccccc2C1=O)NC1=NCCS1`: 8.9% (inactive). The same measure for `CCOC(=O)C1=NN(c2ccccc2)C(=O)/C1=C\c1ccc(N(C)C)cc1`: 2.6% (inactive). For `CC1=NOC(=O)/C1=C/c1ccc(N(C)C)cc1`, the inhibition is -1.4% (inactive).

With `Cc1ccc(C(=O)Nc2nc3ccc(S(C)(=O)=O)cc3s2)s1`, the inhibition was 1.6% (inactive).

On to `Cc1ccc(CS/C(Nc2ccccc2C)=C(\C#N)C(=O)NCc2ccco2)c(C)c1`, for which the inhibition is -32.5% (inactive). The same measure for `CC(C)Oc1ccc(CNC(=O)CC(c2ccccc2)c2cc(Cl)ccc2O)cc1` (stereo not given): -26.3% (inactive). The same measure for `CCc1c(C#N)c(N)nc(SCC(=O)OCc2ccccc2)c1C#N`: 14.4% (inactive); for `COC(=O)CSc1nsc(SCC(=O)OC)c1C#N`: 13.1% (inactive); for `O=C(O)CSCc1ccc(Cl)cc1`: -5.7% (inactive). In the case of `CS(=O)(=O)NCCSCc1ccc(Cl)cc1` it was -9.2% (inactive); in that of `c1ccc(SCCc2ccncc2)cc1`, -3.2% (inactive); in that of `c1ccc2c(CSCCc3ccncc3)cccc2c1`, -15.7% (inactive). Regarding `CCn1c(C)c(C(C)=O)c(N2CCN(c3ccccc3)CC2)nc1=S`, the inhibition was -3.4% (inactive). The same measure for `O=C(NCc1ccc2c(c1)OCO2)C1CCCN(S(=O)(=O)c2cccc3nonc23)C1` (stereo not given): -13.3% (inactive).

With `O=C1N2CCSC2=NC1(Nc1ccccn1)C(F)(F)F` (stereo not given), the inhibition was 2% (inactive).

Consider `CCC(CC)NC(=O)Cc1ccccc1[N+](=O)[O-]`, for which the inhibition was -5.8% (inactive). In the case of `COc1ccc(CNC(=O)c2ccccc2[N+](=O)[O-])cc1` it was -9.5% (inactive). Consider `Cc1ccc(N(CC(=O)NCc2ccncc2)S(C)(=O)=O)cc1Cl`, for which the inhibition was -7% (inactive). The same measure for `O=C(CSc1nnc(Cn2nnc3ccccc32)o1)N(Cc1ccc(F)cc1)c1ccccc1`: 2.6% (inactive); for `CCSc1nc2c(cnn2-c2ccc(C)c(C)c2)c(=O)[nH]1`: -20.6% (inactive). The same measure for `COC(=O)CN1C(=O)S/C(=C/c2ccc(N3CCCCC3)o2)C1=O`: -25.9% (inactive). `CCOC(=O)CN1C(=O)S/C(=C/c2ccc(N3CCCCC3)o2)C1=O`: the inhibition is -4.2% (inactive).

In the case of `CCO/C=C1/C(=O)N(CC)c2ccccc21`, the inhibition was 4.3% (inactive). In the case of `O=C(OCC(O)CN1CCCCC1)C12CC3CC(CC(C3)C1)C2` (stereo not given) it was -58.5% (inactive); in that of `COC(=O)C(CC(C)C)NC(=O)C(N)Cc1ccccc1` (stereo not drawn) (H-Phe-Leu-OMe; configuration not given here), -5.6% (inactive); in that of `COC(=O)C(N)Cc1ccc(O)cc1` (stereo not given), 18.8% (inactive). In the case of `O=C(CC(NC(=O)c1ccccc1Cl)c1ccccc1)Nc1ccc2c(c1)OCO2` (stereo not given) it was 2.4% (inactive); in that of `Cc1cccc(NC(=O)C2c3ccccc3C(=O)N3CCc4ccccc4C23)n1` (stereo not given), 2.2% (inactive).

For `O=C(/C(=C/c1ccc(Cl)cc1)c1nc2ccccc2[nH]1)c1cccs1`, the inhibition is -30.3% (inactive).

Take `COc1cc(/C=C(/C(=O)c2cccs2)c2nc3ccccc3[nH]2)ccc1O`: the inhibition was 33.6% (inactive). In the case of `COc1cc(CNCCc2ccc(F)cc2)ccc1OCc1ccc(Cl)nc1` it was -50.6% (inactive). In the case of `O=C(N1CCOCC1)C12CC3CC(C1)CC(c1ccccc1)(C3)C2` it was -20.7% (inactive).

In the case of `CSC1=N/C(=C\c2ccc(C)cc2)C(=O)S1`, the inhibition was 1.7% (inactive). The same measure for `CCSC1=N/C(=C\c2ccc(C(=O)O)cc2)C(=O)S1`: 11.5% (inactive); for `Cn1nc([N+](=O)[O-])nc1N1CCN(c2ccc(F)cc2)CC1`: 20.5% (inactive).

For the compound `CCOC(=O)N1CCC(NC(=O)C(CC(C)C)NC(=O)C2CCC(C)CC2)CC1` (stereo not given), the inhibition is -63.6% (inactive).

In the case of `CCN(CC)C(=O)Cn1c(=O)n(-c2ccccc2)c(=O)n1CC(=O)N(CC)CC`, the inhibition was 8.2% (inactive). The same measure for `COC(=O)c1cn[nH]c1NC(=S)Nc1ccc(Cl)c(Cl)c1`: -146% (inactive). Turning to `COC(=O)c1cn[nH]c1NC(=S)Nc1ccc(C)cc1Cl`, the inhibition was -10% (inactive). The same measure for `CN(C)S(=O)(=O)c1cccc(C(=O)Nc2cc(Cl)cc(Cl)c2)c1`: -58.5% (inactive).

Consider `Cc1noc(C)c1COC(=O)COc1ccc2c(C)cc(=O)oc2c1`, for which the inhibition was 8.3% (inactive).

Turning to `CCOC(=O)/C(C#N)=C1/C=Cc2ccccc2N1CC`, the inhibition was 3.8% (inactive). In the case of `CCN1C(=C2C(=O)c3ccccc3C2=O)C=Cc2ccccc21` it was 46.7% (inactive); in that of `CCOc1ccc(CSC(=N)N)cc1[N+](=O)[O-]`, -79.6% (inactive).

Turning to `CCCCCOc1ccc(CSC(=N)N)cc1[N+](=O)[O-]`, the inhibition was 34.2% (inactive). In the case of `CCN1/C(=C/C(=O)c2ccco2)Sc2ccccc21` it was -0.2% (inactive).

For the compound `CCN1/C(=C2\OC(=S)N(C)C2=O)Sc2ccccc21`, the inhibition was 13.9% (inactive). The same measure for `CCN(CC)S(=O)(=O)c1ccc(C(=O)Nc2cc(C)cc(C)c2)cc1`: 6% (inactive); for `Cc1ccc2nc(SCC(=O)Nc3ccc4c(c3)OCCO4)[nH]c2c1`: -75.7% (inactive).
